In the library only some 1.7% were active in any assay of this set; here they are far more common.
GLP1R ag: GLP-1 receptor (human) agonism; HEK293 GLP-1R CRE-luciferase, luminescence, 4-6 h; cells express a hypersensitive GLP-1R form; Potency, µM (series often up to 45.6 µM), inactives show top-dose activation, usual class: activators; hit rate 0.007% among 380,000; P43220; note: potency is the fitted concentration of half-maximal effect; % of control where 0% means no effect
PTHR1 ag: PTHR1 (human) receptor agonism. HEK293 GP2 PTHR1 cells, GloSensor cAMP luminescence, 1 h. Potency, µM (titrated, usually from 115 µM), without a hit: top-dose activation, usual class: activators. hit rate 0.075% among 410,000. AID 743266; note: potency is the fitted concentration of half-maximal effect; nearly all actives have a fitted effect of over 55% in size
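HEK-293-derived GP2 cells expressing PTHR1 and a GloSensor cAMP reporter, 3,000/well, plated overnight, given luciferin plus IBMX (each 0.5 mM as added) for 1 h at 37 °C, then compound for 1 h at 37 °C. Luminescence was read after 15 min at room temperature.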
GLP-1R inv ag: inverse agonists of human GLP-1 receptor | Potency, µM (top dose mostly 38.3 µM), for inactives: at the highest dose activity change, negative = inhibition, actives largely listed as inhibitors | hit rate 1.6% among 410,000 | HEK293 GLP-1R CRE-luciferase, luminescence, 24 h; GLP-1R form is constitutively active | P43220; note: potency is the fitted concentration of half-maximal effect; % is set by controls: 0 for no effect and ±100 for the full control effect; nearly all actives have a fitted effect of over 55% in size
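Inverse agonism was detected as reduced cAMP-driven luciferase luminescence after 24 h compound treatment. The cells were HEK293 clones expressing constitutively active human GLP-1R with the reporter. Reporter-only and GPR119 cell lines served as counterscreen controls.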
HEK293 tox: cytotoxicity in counter-screen for GLP-1R inverse agonists; HEK293 cAMP-luciferase reporter cells, luminescence, 24 h; Potency, µM (highest dose often 38.3 µM), inactives show at the top dose activity change, negative = inhibition, actives largely listed as inhibitors; hit rate 0.13% among 410,000; AID 624418;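 note: loss of luciferase light is scored as toxicity; potency is the fitted concentration of half-maximal effect; % is set by controls: 0 for no effect and ±100 for the full control effect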
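Cells in DMEM/10% Nu serum/1% pen-strep, 1536-well format. Pre-incubated 12 h, dosed with 23 nL compound, incubated a further 24 h. Luciferase detection, 12 min at room temp, luminescence.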
mIDH1 inhibitor: human IDH1 R132H inhibition; O75874; IDH1-R132H enzyme, NADPH consumption, diaphorase/resazurin fluorescence; Potency, µM (top dose mostly 76.6 µM), for the others: at the highest dose activity change, negative = inhibition, usual class: inhibitors; hit rate 0.093% among 390,000; AID 602179; note: potency is the fitted concentration of half-maximal effect; % is set by controls: 0 for no effect and ±100 for the full control effect; nearly all actives have a fitted effect of over 65% in size
Target sequence (O75874 whole entry R132H, stated change not applied): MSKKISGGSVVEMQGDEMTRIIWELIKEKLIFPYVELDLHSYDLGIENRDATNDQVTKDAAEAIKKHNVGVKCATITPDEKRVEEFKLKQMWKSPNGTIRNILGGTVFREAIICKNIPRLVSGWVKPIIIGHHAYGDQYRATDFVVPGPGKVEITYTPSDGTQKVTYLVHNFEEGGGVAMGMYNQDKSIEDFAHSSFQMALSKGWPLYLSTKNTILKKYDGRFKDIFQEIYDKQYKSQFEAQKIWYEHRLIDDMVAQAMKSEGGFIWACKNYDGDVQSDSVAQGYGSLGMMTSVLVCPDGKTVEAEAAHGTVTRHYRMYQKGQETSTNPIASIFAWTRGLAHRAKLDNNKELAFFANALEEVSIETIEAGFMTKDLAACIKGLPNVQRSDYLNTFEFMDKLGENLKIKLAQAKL
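IDH1-R132H (0.5 ug/mL) preincubated 30 min with compound, then NADPH (0.016 mM) and alpha-KG (2 mM) added; 80 min at RT, pH 7.5. Remaining NADPH coupled via diaphorase/resazurin to fluorescence (540/590 nm); concentration-response curves normalized to no-enzyme control.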
LDHA block: LDHA (human) enzyme inhibition; purified LDHA, NADH/diaphorase-resazurin fluorescence; hits give low values; activity change, % (values are at about 110 or 230 µM); hit rate 0.15% among 480,000; in the data active = activity change below about -30%; inconclusive = mostly about -25% to -30%;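 note: plate controls were DMSO wells for no effect and wells without enzyme for full effect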
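Human LDH5 at 2 nM final in Tris HCl pH 7.4 with 0.06 mM NADH and 0.2 mM pyruvate, reacted 5 minutes at room temperature. Remaining NADH coupled via diaphorase/resazurin; resorufin fluorescence read at 0 and 20 minutes, normalized to enzyme-free and DMSO wells.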
Starred values were filed as active, the others as inactive; [ ] = another dose, or the depositor's remark. Unless noted, calls come from the whole dose curve; as a rule, active = well fitted curve in the direction sought with a large enough effect; inconclusive = small, poorly fitted or top-dose-only effect, or another doubt; inactive = no such curve, though single readings can be large; an effect the other way counts as inactive or inconclusive.

Cc1ccc(C(=O)Nc2nc(-c3nnn(-c4ccc(F)cc4F)c3C)ns2)cc1C was read as LDHA block 3.
CC(Oc1cccc(Cl)c1)C(=O)Nc1cc(Cl)ccc1N1CCOCC1 (stereo unspecified) was read as GLP1R ag 12%, PTHR1 ag -46%, GLP-1R inv ag 13µM*, HEK293 tox -1%, mIDH1 inhibitor -5% and LDHA block 0.
O=C(N/N=C/c1ccc[nH]1)c1ccccc1OCc1ccc(F)cc1 was read as GLP1R ag 19%, PTHR1 ag inactive, GLP-1R inv ag 12%, HEK293 tox 1%, mIDH1 inhibitor -4% and LDHA block -17.
COc1ccc(C)cc1S(=O)(=O)NCC(c1ccc(N(C)C)cc1)N1CCc2ccccc21 (stereo unspecified) was read as PTHR1 ag -16%, GLP-1R inv ag -8%, HEK293 tox 9%, mIDH1 inhibitor -1% and LDHA block -3.
`CN(C)c1cccc(F)c1C(=O)NC(=O)Nc1ccc(Cl)cc1` gave GLP1R ag -1%, PTHR1 ag -12%, GLP-1R inv ag 8.9µM*, HEK293 tox inconclusive, mIDH1 inhibitor 0% and LDHA block -4.
O=C(c1cc2cc(Cl)ccc2[nH]1)N1CCN(Cc2ccc3c(c2)OCO3)CC1 was read as GLP1R ag -3%, PTHR1 ag -12%, GLP-1R inv ag 11µM*, HEK293 tox -17%, mIDH1 inhibitor 2% and LDHA block 0.
`Cc1ncoc1C(=O)N1CCc2c([nH]c3ccccc23)C1C1CCCCC1` (stereo unspecified) gave GLP1R ag -10%, PTHR1 ag -22%, GLP-1R inv ag 10µM*, HEK293 tox 67%, mIDH1 inhibitor -10% and LDHA block 1.
O=S(=O)(c1ccc(Cl)c(NC(=S)N/N=C/c2c(F)cccc2F)c1)N1CCOCC1 was read as GLP1R ag 15%, PTHR1 ag -3%, GLP-1R inv ag 2.5µM*, HEK293 tox inconclusive, mIDH1 inhibitor -20% and LDHA block 1.
Screening O=C1C(Nc2cccc(O)c2)=C(N2CCCCC2)C(=O)c2ccccc21 returned GLP1R ag 5%, PTHR1 ag -12%, GLP-1R inv ag inconclusive, HEK293 tox 3.5µM*, mIDH1 inhibitor 16% and LDHA block 34.
Screening CN1CCN(c2ccc(S(=O)(=O)N3CCCCC3)cc2NC(=O)/C=C/c2ccc(Cl)c([N+](=O)[O-])c2)CC1 returned GLP1R ag -5%, PTHR1 ag inactive, GLP-1R inv ag inconclusive, HEK293 tox 10µM*, mIDH1 inhibitor 2% and LDHA block -1.
CCCCC(=O)Nc1oc2c(C)cccc2c(=O)c1-c1ccc2c(c1)OCO2 was read as LDHA block 2.
CCN(CC)C(=O)CN(C)C(=O)Nc1cccc(Cl)c1 was read as LDHA block 14.
`O=C(CNC(=S)N(Cc1ccccc1)Cc1ccccc1F)NCCc1ccc(Cl)cc1` gave GLP1R ag 8%, PTHR1 ag -34%, GLP-1R inv ag 4µM*, HEK293 tox -29%, mIDH1 inhibitor -12% and LDHA block -1.
For Cc1cccc(C)c1OCCNC(=O)OCc1ccccc1 the results were GLP1R ag 9%, PTHR1 ag -34%, GLP-1R inv ag 11µM*, HEK293 tox -8%, mIDH1 inhibitor 5% and LDHA block 1.
`O=C(O)CCCc1ccncc1` gave LDHA block -6.
Cc1cccc(C(=O)NC2CC2)c1C was read as LDHA block -2.
`COc1ccccc1N=Nc1c(C)[nH]n(-c2ccccc2)c1=O` gave GLP1R ag 3%, PTHR1 ag -8%, GLP-1R inv ag 7%, HEK293 tox 10%, mIDH1 inhibitor 4% and LDHA block -8.
For Cc1cccc(NC(CNS(=O)(=O)c2ccc(Cl)cc2)c2ccccc2)c1 (stereo unspecified) the results were LDHA block 5.
`O=C1CN(C(=O)c2ccccc2)C(c2ccccc2)c2cc(F)ccc2N1` (stereo unspecified) gave GLP1R ag 12%, PTHR1 ag -5%, GLP-1R inv ag -20%, HEK293 tox -9%, mIDH1 inhibitor -4% and LDHA block -2.
CCOc1ccc2ccccc2c1CNCC(O)c1ccccc1 (stereo unspecified) was read as LDHA block -5.
For O=c1c2ccccc2nc(SCc2ccccc2)n1Cc1ccco1 the results were GLP1R ag 9%, PTHR1 ag -3%[57.5 µM], GLP-1R inv ag 11µM*, HEK293 tox 18%, mIDH1 inhibitor 5% and LDHA block -1.
O=C(O)c1ccc(Cl)c(S(=O)(=O)Nc2ccccc2C(=O)Nc2ccc(Cl)cc2)c1 was read as GLP1R ag -2%, PTHR1 ag -7%, GLP-1R inv ag -15%, HEK293 tox -9%, mIDH1 inhibitor -7% and LDHA block -38*.
`C(/C=C/c1ccccc1)=N/N1CCN(c2ccccc2)CC1` gave GLP1R ag -25%, PTHR1 ag -17%[57.5 µM], GLP-1R inv ag 0%, HEK293 tox 9%, mIDH1 inhibitor 15% and LDHA block -12.
Screening CC(C)NC(=NCc1ccc(Cl)cc1Cl)Nc1ccccc1 returned GLP1R ag -6%, PTHR1 ag -1%, GLP-1R inv ag 7.9µM*, HEK293 tox -14%, mIDH1 inhibitor 2% and LDHA block -1.
Screening COc1cc(Cl)cc(C(c2c(C(=O)O)[nH]c3ccccc23)c2c(C(=O)O)[nH]c3ccccc23)c1O returned GLP1R ag -2%, PTHR1 ag inactive, GLP-1R inv ag -7%, HEK293 tox -17%, mIDH1 inhibitor -4% and LDHA block 3.
`Cc1ccc(C2(c3noc(CN(C)CC4CCCCO4)n3)CCCC2)cc1` (stereo unspecified) gave GLP1R ag 2%, PTHR1 ag -44%, GLP-1R inv ag inconclusive, HEK293 tox -2%, mIDH1 inhibitor 7% and LDHA block -2.
Screening CCOC(=O)CC(=O)CSc1nc2cc(C)ccc2cc1C returned GLP1R ag 20%, PTHR1 ag -22%, GLP-1R inv ag 10µM*, HEK293 tox -5%, mIDH1 inhibitor 15% and LDHA block -1.
C/C(=N\NC(=S)Nc1c(C)cccc1C)c1ccc(O)cc1 was read as GLP1R ag 16%, PTHR1 ag -25%, GLP-1R inv ag 10µM*, HEK293 tox inconclusive, mIDH1 inhibitor -2% and LDHA block -7.
Cc1sc2nc(CN3CCOCC3)[nH]c(=O)c2c1-c1ccccc1 was read as GLP1R ag -2%, PTHR1 ag inactive, GLP-1R inv ag -1%, HEK293 tox -12%, mIDH1 inhibitor 3% and LDHA block -2.

Assay outcomes deposited in PubChem by National Center for Advancing Translational Sciences (NCATS).
